12-LOX inh – ALOX12 (human) lipoxygenase inhibition; P18054; purified 12hLO, xylenol orange hydroperoxide absorbance; Potency, µM (doses to about 108 µM), inactives show at the highest dose activity change, negative = inhibition, usual class: inhibitors; hit rate 1.1% among 580,000; AID 1671190; further: on the % scale 0 is the no-effect control and ±100 the full control effect
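Purified human 12hLO (150 nM final) in 25 mM Hepes, 0.01% Triton X-100, pH 7.0 was preincubated 15 min at room temperature with compound. Then 40 uM arachidonic acid was added, 30 min. Hydroperoxide was read by Fe-XO absorbance ratio 573/405 nm.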
G9a block – blocks human histone lysine methyltransferase G9a. G9a H3K9 monomethylation, AlphaScreen, 2 h. Potency, µM (top dose mostly 102 µM), inactives show at the top dose activity, negative = inhibition, usual class: inhibitors. hit rate 8.8% among 350,000. AID 504332; further: on the % scale 0 is the no-effect control and ±100 the full control effect; nearly all actives have a fitted effect of over 75% in size
Target sequence (Q96KQ7 913-1193 limits assumed): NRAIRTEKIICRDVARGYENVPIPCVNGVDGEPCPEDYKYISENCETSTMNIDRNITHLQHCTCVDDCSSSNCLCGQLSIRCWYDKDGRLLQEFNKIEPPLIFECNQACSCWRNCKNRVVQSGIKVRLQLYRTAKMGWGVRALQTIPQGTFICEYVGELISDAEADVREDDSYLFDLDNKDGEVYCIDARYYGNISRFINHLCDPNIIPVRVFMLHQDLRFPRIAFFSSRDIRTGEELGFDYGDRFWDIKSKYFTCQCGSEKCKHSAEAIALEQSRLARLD
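AlphaScreen detection with an anti-monomethyl H3K9 antibody quantified product after a 2 h room-temperature reaction containing 500 nM biotinylated H3K9 peptide, 20 µM SAM and 20 nM enzyme, which had been preincubated 15 min with compound.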
HP1b binding inh – blocks HP1-beta chromodomain binding to methylated histone tails. P83916. AlphaScreen HP1-beta / biotin-H3K9me3 peptide binding. Potency, µM (highest dose often 114 µM), without a hit: top-dose activity change, negative = inhibition, hits mostly inhibitors. hit rate 0.56% among 390,000; further: nearly all actives have a fitted effect of over 70% in size
Target sequence (P83916 whole entry, looked up): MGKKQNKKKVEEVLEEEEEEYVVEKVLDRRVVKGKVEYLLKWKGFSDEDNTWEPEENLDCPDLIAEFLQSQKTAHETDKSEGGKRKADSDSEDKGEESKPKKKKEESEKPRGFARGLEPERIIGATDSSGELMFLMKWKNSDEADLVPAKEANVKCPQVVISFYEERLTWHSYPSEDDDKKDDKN
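Compound inhibition of the preformed complex between 50 nM HP1-beta and 50 nM biotinylated H3K9me3 peptide was read by AlphaScreen. Buffer was PBS pH 7.4 with 0.01% Tween-20. Incubations ran 30 min at room temperature, with 10 ug/mL donor/acceptor beads.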
BAZ2B block – inhibitors of human BAZ2B bromodomain. Q9UIF8. AlphaScreen BAZ2B-H3K14Ac peptide displacement. Potency, µM (titrated, usually from 114 µM), for inactives: at the top dose activity change, negative = inhibition, hits mostly inhibitors. hit rate 4.4% among 360,000; further: on the % scale 0 is the no-effect control and ±100 the full control effect; nearly all actives have a fitted effect of over 60% in size
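Protein-peptide AlphaScreen: BAZ2B 50 nM, b-H3K14Ac 50 nM, 1x PBS pH 7.4 + 0.01% Tween-20. Preincubation 30 min RT; cpd 30 min RT (top 110 uM); beads 20 min RT, light-protected.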
PLK1 PBD block – inhibitors of human PLK1 polo-box domain binding. P53350. Plk1 PBD binding of FITC phosphopeptide, fluorescence polarization. Potency, µM, for the others: max response, negative = inhibition, usual class: inhibitors. hit rate 2.8% among 360,000. AID 720504; further: series mostly up to about 57 µM; on the % scale 0 is the no-effect control and ±100 the full control effect; nearly all actives have a fitted effect of over 65% in size
JMJD2A Tudor – inhibitors of human JMJD2A Tudor domain; Potency, µM (doses to about 114 µM), for the others: at the highest dose activity change, negative = inhibition, usual class: inhibitors; O75164; hit rate 4.4% among 390,000; AlphaScreen JMJD2A-Tudor / H3K4me3 peptide binding; further: on the % scale 0 is the no-effect control and ±100 the full control effect; nearly all actives have a fitted effect of over 50% in size
* = called active by the depositor; ? = inconclusive; / = no result shown; [ ] = remark or other dose. An excerpt weighted towards active compounds, which were near 9% of everything screened. The call rests on the fitted dose curve; in most records, active means well fitted curve in the direction sought with a large enough effect; inconclusive means small, poorly fitted or top-dose-only effect, or another doubt; inactive means no such curve, though single readings can be large; an effect the other way counts as inactive or inconclusive. Potency means the concentration at half of the fitted maximal effect.

SMILES	12-LOX inh	G9a block	HP1b binding inh	BAZ2B block	PLK1 PBD block	JMJD2A Tudor
CCOc1ccc(Oc2ccc(NC(=O)C3=NN(C4CCS(=O)(=O)C4)C(=O)CC3)cc2)cc1 (stereo not drawn)	7%	/	/	/	/	/
Cc1ccc(-c2cnc3c(Nc4cccc(OC(F)(F)C(F)F)c4)nccn23)cc1	-2%	/	/	/	-1%	/
Cc1ccc(NC(=O)N2CCC(c3nc4c(nnn4Cc4cccc(Cl)c4)c(=O)[nH]3)CC2)cc1	9%	21%[59 µM]	17%	4%	-3%	-21%
N=c1n(CCN2CCCC2)c2ccccc2n1CC(O)c1ccco1 (stereo not drawn)	-24%	?	1%	?	-7%	-18%
Cc1ccc(NC(=O)CCC2CCCCC2)c(NC(=O)c2ccco2)c1	3.5µM*	/	/	/	/	/
CCCc1nnc(NC(=O)CCS(=O)(=O)Cc2ccccc2)s1	-10%	45µM*	15%	7%	-19%	-7%
COc1ccccc1N1CCN(C(=O)c2sc3nc(-c4ccc(F)cc4)cn3c2C)CC1	-15%	28µM*	6%	?	-5%	-32%
Cc1oc2cc(O)ccc2c(=O)c1-c1nncn1-c1ccccc1	-4%	-3%[12.7 µM]	23%	-22%	30µM*	-19%
COc1ccc(C(C)(C)C)cc1NC(=S)NCCN1CCOCC1	?	45µM*	-13%	-13%	24µM*	-18%
O=C(O)C1CC(=O)N(Cc2ccc(F)cc2)C1 (stereo not drawn)	0%	-30%[12.7 µM]	15%	4%	27µM*	-25%[11.4 µM]
Cc1ccc(S(=O)(=O)CNC(=S)c2cccc(C)c2)cc1	?	10µM*	?	-7%	?	-31%
COc1cc(-c2nc3ccc(C)cn3c2Nc2ccc(Cl)cc2)ccc1O	?	?	-16%	-32%	/	?
O=C1CC(Sc2nnc(-c3ccccc3)o2)C(=O)N1c1ccccc1 (stereo not drawn)	0%	?	3%	10%	?	-8%
CCOCCOc1nc2c(c(=O)n(C)c(=O)n2C)n1CCc1ccccc1	-13%	?	66%	0%	-9%	-5%[11.4 µM]
COc1ccc(/C=C2/SC(=S)N(CCCC(=O)Nc3ccccc3C(=O)O)C2=O)cc1	?	79µM*	-32%	?	?	?
C=CCn1c(Cc2cccc3ccccc23)n[nH]c1=S	-27%	2.2µM*	-7%	-24%	-30%	50µM*
CC(=O)c1cccc(Nc2nc(-c3ccccc3)nc3ccccc23)c1	?	50µM*	2%	-1%	6%	-22%
CCc1cccc(CC)c1NC(=O)c1cccc(N)c1	14%	36%[12.7 µM]	?	-5%	21µM*	56µM*
CCc1c(C)sc(NC(C)=O)c1C#N	32µM*	/	/	/	/	/
O=C(COC(=O)c1cccs1)NCCCc1ccccc1	-1%	22%	26%	-2%	8%	12%
S=c1[nH]nc(COc2ccc3c(c2)OCO3)n1-c1ccccc1	14%	0.71µM*	3%	-34%	-10%	40µM*
CCOc1ccccc1CNCc1cccn1-c1nnc(N2CCN(c3ccccc3)CC2)s1	-15%	14µM*	-21%	?	/	?
C[N+](CCOCc1ccccc1)(CCOCc1ccccc1)CCOCc1ccccc1	18µM*	/	/	/	/	/
CCc1ccccc1NC(=O)Cc1ccc(-n2cccc2)cc1	-18%	14%[59 µM]	?	-4%	7.5µM*	?
COc1ccccc1CNC(=O)c1ccc2c(c1)C(O)CCCCCN2C (stereo not drawn)	79%	/	/	/	/	/
SMILES	12-LOX inh	G9a block	HP1b binding inh	BAZ2B block	PLK1 PBD block	JMJD2A Tudor
Cc1nnsc1C(=O)N1CCCC(Nc2ccc(C(C)C)cc2)C1 (stereo not drawn)	-11%	?	-6%	-26%	-23%	-28%
O=C(Nc1cc2c3c(c1)CC(=O)N3CCC2)c1ccco1	-2%	35µM*	-3%	-19%	-6%	-15%
CS(=O)(=O)Nc1ccc(C2=NN(S(=O)(=O)c3ccccc3)C(c3cccs3)C2)cc1 (stereo not drawn)	4%	-4%	19%	/	4%	-27%
Cc1ccc2nc(-c3ccc(O)cc3)c(Nc3ccc4c(c3)OCCO4)n2c1	?	8.9µM*	42%	-13%	-11%	-12%
O=C(NC(c1ccccc1)c1ccccn1)c1cccc([N+](=O)[O-])c1 (stereo not drawn)	5%	?	28%	/	5%	-2%
CN(C)C(=O)N1CCC2(CC1)CN(C(=O)CCc1c[nH]c3ccccc13)Cc1ccccc1O2	7%[6.33 µM]	/	/	/	/	/
CC(C)OC(=O)c1cc2ccccc2oc1=O	20%	7%[0.0925 µM]	19%	1%	-2%	-10%
CC(=O)c1ccc(N2CCN(c3ccc4cc(S(=O)(=O)N5CCCCC5)ccc4n3)CC2)cc1	?	-3%[59 µM]	13%	-2%	/	-9%
Cc1cccc(S(=O)(=O)Nc2nc3ccccc3nc2Nc2ccc3c(c2)OCO3)c1	11%	45µM*	-17%	?	?	?
O=S(=O)(O)c1ccc2cc(N=Nc3cc(S(=O)(=O)O)c4cccnc4c3O)ccc2c1	-29%[57.4 µM]	/	/	/	/	/
Cc1nc(NCCc2ccc(S(N)(=O)=O)cc2)c2c3c(sc2n1)CCC3	14%	-36%[59 µM]	8%	1%	-2%	-17%
CCN(C(=O)c1sc2nc3n(c(=O)c2c1C)CCCCC3)c1ccc(OC)cc1	-24%	5.6µM*	13%	35µM*	/	79µM*
CC(C)CC(=O)NC(=S)NNC(=O)c1ccc(NC(=O)C2CCCCC2)cc1	?	?	-7%	?	-22%	-28%
Cc1ccc2c(c1)c1c3n2CCN(C(=O)CN2CCN(C)CC2)C3CCC1 (stereo not drawn)	0%	45µM*	-13%	?	-3%	?
S=c1[nH]nc(-c2ccco2)n1-c1ccc(Cl)cc1	40µM*	?	-8%	-15%	-19%	32µM*
Oc1ccc(/C(Cc2ccc3ccccc3n2)=N\Nc2ccccc2)c(O)c1	?	7.9µM*	71µM*	?	-25%	50µM*
S=c1nccc(-c2cccs2)[nH]1	-13%	-33%	26%	-7%	12µM*	-17%
Cc1ccc(NC(=O)CN2C(=O)N/C(=C/c3cccn3-c3ccc(C(=O)O)cc3)C2=O)cc1	?	8.9µM*	2.8µM*	4µM*	11µM*	3.2µM*
CCCn1[nH]cc(SC)c(=O)c1=O	?	?	-11%	?	-3%	25µM*
O=C(CC(Nc1ccccc1Cl)C(=O)OCC(=O)c1cccs1)c1ccccc1 (stereo not drawn)	?	10µM*	51%	-4%	1%	-8%
CCOc1cccc2c1Oc1nc(-c3ccccc3)nc(SCC(=O)Nc3ccc(F)cc3)c1C2	3%	?	25%	-5%	/	-10%
O=C(NNC(=S)Nc1ccccc1)c1cccs1	17%	?	24%	7%	-11%	-23%
COc1ccc(CN2CCN(C(C)C(=O)N(C)Cc3cccc(F)c3)CC2)cc1OC (stereo not drawn)	-70%	2µM*	?	18µM*	-3%	4.5µM*

Source: PubChem
